Experimental findings from PubChem BioAssay are described below.

Values without a mark were called inactive. For some of these results: Entries with a potency or affinity are not part of this list. Active and inactive are the calls of the source. Unless noted, the rule behind the calls is not given here.

Assay [1] is described as follows: antimalarial activity against Dd2 strain (AID 2302;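 active = growth inhibition above 50% at the single 2 µM test dose, taken to imply half-maximal potency below 2 µM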;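 note: 0% = DMSO untreated growth and 100% = chloroquine plus artemisinin killed control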). As to conditions: P. falciparum Dd2 in RBCs, LDH growth readout, 72 h; at 2 µM; active compounds read high.
Assay [2] can be described thus: HepG2 cytotoxicity, primary screen, cytotoxicity control for P. falciparum antimalarial project, cell-based, ATP luminescence (AID 2303;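 active = inhibition above 50%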;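 note: 0% = DMSO wells and 100% = digitonin-killed cells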). The following applies: HepG2 viability, 24-48 h, at 10 µM, active compounds read high.
Assay [3] concerns the target L-lactate dehydrogenase (Plasmodium falciparum (isolate CDC / Honduras)) (UniProt Q27743). The experiment in a line: PfLDH activity inhibition – cell lysate, 3D7 strain, counter-screen for P. falciparum growth inhibition project (AID 2304).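 Note: 0% = vehicle and 100% = reference inhibitor.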 The following applies: P. falciparum 3D7 crude extract, LDH APAD/NBT absorbance; at 2 µM; active compounds read high.
Assay [4] can be described thus: inhibition of 3D7 malaria parasite growth – strain 3D7 (AID 2306).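 Note: 0% = DMSO wells and 100% = chloroquine plus artemisinin control wells.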 As to conditions: P. falciparum 3D7 erythrocytic growth, LDH absorbance, 72 h; at 2 µM; active compounds read high.
Assay [5] concerns the target Calcium-dependent protein kinase 1 (Plasmodium falciparum (isolate 3D7)) (UniProt P62344). The assay is described as follows: PfCDPK1 kinase inhibitors, biochemical, TCAMS library (AID 1159585; cut-off not given, nearly all actives have IC50 up to about 0.98 µM;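 note: inhibitors leave more ATP so luminescence rises with inhibition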). The following applies: recombinant PfCDPK1, Kinase-Glo ATP depletion luminescence.
In assay [6] the target is Plasmodium falciparum protein kinase 6 (PK6, PF3D7_1337100) (UniProt Q8IDW1). The assay is described as follows: PfPK6 kinase inhibitors, biochemical, TCAMS library (AID 1159586). The following applies: recombinant PfPK6, Kinase-Glo ATP depletion luminescence.
Assay [7] has as its target Protein kinase 7 (PK7), Plasmodium falciparum 3D7 (PF3D7_0213400) (UniProt Q7YTF7). The assay is described as follows: inhibition of Plasmodium PK7 catalytic activity – biochemical, TCAMS antimalarial set, Kinase-Glo luminescence (AID 1159587). The following applies: recombinant PfPK7, Kinase-Glo ATP depletion luminescence.
Assay [8] deals with Calcium-dependent protein kinase 4 (Plasmodium falciparum (isolate 3D7)) (UniProt Q8IBS5). The assay is described as follows: PfCDPK4 kinase inhibitors, biochemical, TCAMS library (AID 1159588; cut-off not given, nearly all actives have IC50 up to about 0.91 µM). As to conditions: recombinant PfCDPK4, Kinase-Glo ATP depletion luminescence.
Chain of Calcium-dependent protein kinase 4 (Plasmodium falciparum (isolate 3D7)) (Q8IBS5 whole entry, looked up): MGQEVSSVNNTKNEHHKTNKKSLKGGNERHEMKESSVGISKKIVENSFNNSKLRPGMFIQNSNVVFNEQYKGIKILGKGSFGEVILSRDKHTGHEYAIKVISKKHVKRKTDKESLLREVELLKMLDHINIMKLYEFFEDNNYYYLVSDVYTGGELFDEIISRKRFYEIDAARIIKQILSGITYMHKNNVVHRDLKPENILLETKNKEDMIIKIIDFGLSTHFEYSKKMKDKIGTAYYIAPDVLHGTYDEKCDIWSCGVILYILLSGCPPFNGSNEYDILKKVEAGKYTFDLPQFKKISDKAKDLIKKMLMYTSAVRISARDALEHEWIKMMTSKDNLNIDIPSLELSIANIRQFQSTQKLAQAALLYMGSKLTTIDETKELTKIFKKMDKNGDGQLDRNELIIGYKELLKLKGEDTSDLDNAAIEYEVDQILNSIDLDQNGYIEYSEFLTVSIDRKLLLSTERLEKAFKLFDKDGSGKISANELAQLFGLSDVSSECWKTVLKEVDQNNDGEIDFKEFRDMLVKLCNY

Chain of Protein kinase 7 (PK7), Plasmodium falciparum 3D7 (PF3D7_0213400) (Q7YTF7 1-343): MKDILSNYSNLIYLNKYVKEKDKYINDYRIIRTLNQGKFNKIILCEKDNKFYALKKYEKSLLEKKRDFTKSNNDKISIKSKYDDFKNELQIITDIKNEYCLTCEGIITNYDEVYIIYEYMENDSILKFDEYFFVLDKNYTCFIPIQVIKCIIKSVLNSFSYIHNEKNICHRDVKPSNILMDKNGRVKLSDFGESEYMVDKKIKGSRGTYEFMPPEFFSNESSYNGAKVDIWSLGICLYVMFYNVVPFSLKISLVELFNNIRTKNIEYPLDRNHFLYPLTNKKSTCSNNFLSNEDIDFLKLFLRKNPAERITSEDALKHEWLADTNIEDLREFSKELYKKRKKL
Chain of Plasmodium falciparum protein kinase 6 (PK6, PF3D7_1337100) (Q8IDW1 1-305): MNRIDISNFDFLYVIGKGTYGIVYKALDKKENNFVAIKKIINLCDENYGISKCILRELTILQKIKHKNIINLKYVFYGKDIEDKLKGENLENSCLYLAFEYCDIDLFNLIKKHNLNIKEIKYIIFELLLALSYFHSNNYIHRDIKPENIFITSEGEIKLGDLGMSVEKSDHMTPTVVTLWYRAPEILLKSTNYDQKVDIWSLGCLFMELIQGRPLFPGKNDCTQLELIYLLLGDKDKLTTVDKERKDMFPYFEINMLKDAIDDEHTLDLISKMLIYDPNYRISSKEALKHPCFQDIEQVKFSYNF
Chain of Calcium-dependent protein kinase 1 (Plasmodium falciparum (isolate 3D7)) (P62344 whole entry, looked up): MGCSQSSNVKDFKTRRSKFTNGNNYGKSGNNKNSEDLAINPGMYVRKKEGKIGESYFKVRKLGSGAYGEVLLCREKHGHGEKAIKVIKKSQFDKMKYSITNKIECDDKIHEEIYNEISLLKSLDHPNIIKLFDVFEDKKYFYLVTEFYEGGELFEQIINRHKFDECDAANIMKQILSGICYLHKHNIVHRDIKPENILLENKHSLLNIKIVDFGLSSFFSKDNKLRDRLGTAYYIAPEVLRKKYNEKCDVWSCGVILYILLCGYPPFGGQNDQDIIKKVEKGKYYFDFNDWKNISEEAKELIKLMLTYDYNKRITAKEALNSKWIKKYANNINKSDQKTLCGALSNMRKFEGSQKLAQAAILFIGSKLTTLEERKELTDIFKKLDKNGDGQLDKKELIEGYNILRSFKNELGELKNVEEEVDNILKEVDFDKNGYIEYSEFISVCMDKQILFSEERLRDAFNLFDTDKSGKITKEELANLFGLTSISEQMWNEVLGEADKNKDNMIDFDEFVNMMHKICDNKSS
Chain of L-lactate dehydrogenase (Plasmodium falciparum (isolate CDC / Honduras)) (Q27743 whole entry, looked up): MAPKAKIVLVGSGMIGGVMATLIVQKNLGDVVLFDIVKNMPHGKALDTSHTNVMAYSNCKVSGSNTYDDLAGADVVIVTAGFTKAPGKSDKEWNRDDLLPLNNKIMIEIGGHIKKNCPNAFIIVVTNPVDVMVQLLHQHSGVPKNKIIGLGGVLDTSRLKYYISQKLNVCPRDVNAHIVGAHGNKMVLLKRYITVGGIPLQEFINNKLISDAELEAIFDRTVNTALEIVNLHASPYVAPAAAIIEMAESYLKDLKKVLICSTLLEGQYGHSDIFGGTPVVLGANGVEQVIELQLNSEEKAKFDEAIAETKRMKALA

As to `Cc1ccccc1C1CCN(C2CCC(NC(=O)c3ccc(-c4cccc(C(F)(F)F)c4)o3)CC2)CC1` (stereo not given), the growth inhibition in assay [1] is 101% (active); in assay [4], 99% (active). Also, the inhibition in assay [2] is 56% (active); in assay [3], -2%. For the same compound, the outcome in assay [5], in assay [6], in assay [7] and in assay [8] was inactive.
For the compound `COC(=O)c1ccc(NC(=O)c2ccc(CCN3CCC(c4nc(COCC(F)(F)F)c(-c5ccc(F)cc5)o4)CC3)cc2)cc1`, the growth inhibition in assay [1] was 37%; in assay [4] it was 89% (active). In addition, the inhibition in assay [2] is 22%; in assay [3], -5%. Also, the result in assay [5], in assay [6], in assay [7] and in assay [8] was inactive.
Turning to `O=C(Nc1cccc(CN2CCCN(CCc3ccccc3)CC2)c1)c1ccc(Cl)c(Cl)c1`, the growth inhibition in assay [1] is 15%; in assay [4], 86% (active). Moreover, the inhibition in assay [2] was 41%; in assay [3] it was -5%. The result in assay [5], in assay [6], in assay [7] and in assay [8] was inactive.
Regarding `Cc1cc2cc(/C=C/C(=O)NC3CCC(CCN4CCc5ccc(C#N)cc5CC4)CC3)ccc2[nH]1` (stereo not given), the growth inhibition is 49% in assay [1] and 85% (active) in assay [4]. In addition, the inhibition in assay [2] is 6%; in assay [3], -1%. Moreover, the outcome in assay [5], in assay [6], in assay [7] and in assay [8] was inactive.
Consider `CCCCc1ccccc1NS(=O)(=O)c1ccc(OC)c(N2CCNCC2)c1`, for which the growth inhibition in assay [1] was 2%; in assay [4], 91% (active). Also, the inhibition is 6% in assay [2] and 0% in assay [3]. The outcome in assay [5], in assay [6], in assay [7] and in assay [8] was inactive.
For `COC(=O)c1ccc2nc(-c3cc(-c4cccc(-c5ccccc5)c4)cnc3N)[nH]c2c1`, the growth inhibition was 61% (active) in assay [1] and 101% (active) in assay [4]. Further, the inhibition in assay [2] is 25%; in assay [3], 5%. The result in assay [5], in assay [6], in assay [7] and in assay [8] was inactive.
Take `CCN1CCC(N(Cc2ccc(-c3ccc(C(F)(F)F)cc3)cc2)C(=O)Cn2nc(C)c(=O)cc2SCc2ccc(F)cc2)CC1`: the growth inhibition in assay [1] and in assay [4] was 94% (active) each time. Moreover, the inhibition in assay [2] is 77% (active); in assay [3], -1%. In addition, the result in assay [5], in assay [6], in assay [7] and in assay [8] was inactive.
In the case of `COc1nc2c(N3CCN(CCNCc4ccc5c(n4)NC(=O)CS5)CC3)ccnc2cc1F`, the growth inhibition is 96% (active) in assay [1] and 101% (active) in assay [4]. For the same compound, the inhibition is 18% in assay [2] and -6% in assay [3]. Further, the result in assay [5], in assay [6], in assay [7] and in assay [8] was inactive.
Take `C=CC[C@H](NC(=O)c1ccc(NS(=O)(=O)c2ccc3nc(N)[nH]c(=O)c3c2)cc1)C(=O)OCCCC`: the growth inhibition is 2% in assay [1] and 97% (active) in assay [4]. The inhibition is 61% (active) in assay [2] and 1% in assay [3]. Also, the outcome in assay [5], in assay [6], in assay [7] and in assay [8] was inactive.
For `O=C(Nc1cccc(-c2nn3ncccc3c2-c2ccnc(Nc3ccc(N4CCOCC4)cc3)n2)c1)c1c(F)cccc1F`, the growth inhibition in assay [1] was 75% (active); in assay [4], 101% (active). Also, the values for the inhibition in assay [2] and in assay [3] were 75% (active) and 7%, respectively. Besides, the outcome in assay [5], in assay [6], in assay [7] and in assay [8] was inactive.
Turning to `O=C(CCc1cnc[nH]1)Nc1cccc(-c2cccc(-c3nc4ccccc4[nH]3)c2)c1`, the growth inhibition is 25% in assay [1] and 101% (active) in assay [4]. The values for the inhibition in assay [2] and in assay [3] were 8% and 3%, respectively. Also, the result in assay [5], in assay [6], in assay [7] and in assay [8] was inactive.
In the case of `CCCCCCN=C(N)c1ccc(OCCCCCOc2ccc(C(N)=NCCCCCC)cc2)cc1`, the growth inhibition was 98% (active) in assay [1] and 97% (active) in assay [4]. In addition, the inhibition in assay [2] was 55% (active); in assay [3], -8%. Also, the outcome in assay [5], in assay [6], in assay [7] and in assay [8] was inactive.
In the case of `O=C(Nc1ccc([N+](=O)[O-])cc1O)Nc1ccccc1Oc1ccccc1`, the values for the growth inhibition in assay [1] and in assay [4] were 1% and 92% (active), respectively. Further, the values for the inhibition in assay [2] and in assay [3] were 45% and -8%, respectively. Also, the outcome in assay [5], in assay [6], in assay [7] and in assay [8] was inactive.
For `CN1CCN(c2ccnc3ccc(NC(=O)Nc4ccc(-c5ccncc5)c(C(F)(F)F)c4)cc23)CC1`, the growth inhibition in assay [1] and in assay [4] was 99% (active) in each case. For the same compound, the results for the inhibition in assay [2] and in assay [3] were 12% and 6%, respectively. Further, the outcome in assay [5], in assay [6], in assay [7] and in assay [8] was inactive.
As for `Cc1cccc2[nH]c(-c3cccc(-c4cccc(CNCc5ccc(S(C)(=O)=O)cc5)c4)c3)nc12`, the growth inhibition was 66% (active) in assay [1] and 100% (active) in assay [4]. In addition, the inhibition in assay [2] is 13%; in assay [3], 0%. Moreover, the outcome in assay [5], in assay [6], in assay [7] and in assay [8] was inactive.
On to `Cc1ccc(N2C(N)=NC(N)=NC2c2ccccc2)cc1` (stereo not given), for which the growth inhibition is 1% in assay [1] and 94% (active) in assay [4]. Besides, the figures for the inhibition in assay [2] and in assay [3] were 11% and -1%, respectively. Also, the outcome in assay [5], in assay [6], in assay [7] and in assay [8] was inactive.
For the compound `CN1CC=C(c2csc3ccc(NC(=O)Nc4ccc(-c5ccncc5)c5ccccc45)cc23)CC1`, the growth inhibition in assay [1] is 99% (active); in assay [4], 93% (active). Also, the inhibition in assay [2] was 20%; in assay [3] it was 1%. Further, the result in assay [5], in assay [6], in assay [7] and in assay [8] was inactive.
Turning to `COc1ccc(CNCCCCCCNCCc2ccc(Cl)cc2)cc1OC`, the growth inhibition was 0% in assay [1] and 96% (active) in assay [4]. For the same compound, the inhibition in assay [2] is 21%; in assay [3], 0%. The result in assay [5], in assay [6], in assay [7] and in assay [8] was inactive.
For `OC(CNCc1ccco1)Cn1c2ccc(Br)cc2c2cc(Br)ccc21` (stereo not given), the growth inhibition in assay [1] is 72% (active); in assay [4], 92% (active). Also, the figures for the inhibition in assay [2] and in assay [3] were 10% and -3%, respectively. Also, the outcome in assay [5], in assay [6], in assay [7] and in assay [8] was inactive.
For `COc1ccc(CCCN2C(=O)C(c3ccccc3)(c3ccccc3)N=C2N)cc1`, the values for the growth inhibition in assay [1] and in assay [4] were 76% (active) and 94% (active), respectively. The inhibition in assay [2] is 21%; in assay [3], 5%. In addition, the result in assay [5], in assay [6], in assay [7] and in assay [8] was inactive.
